Reference: PubChem BioAssay (NCATS)
A number with no mark means an inactive call. Results filed as inconclusive are left out. Where a call stands in place of a potency, no number is given. The source made the active and inactive calls. The call rests on the fitted dose curve; in most records, active means well fitted curve in the direction sought with a large enough effect; inconclusive means small, poorly fitted or top-dose-only effect, or another doubt; inactive means no such curve, though single readings can be large; an effect the other way counts as inactive or inconclusive.

Key:
[1] = qHTS assay for measurement of the activity of small molecule inhibitors on Zika virus induced Caspase-3 activity in human iPSC derived neural progenitor cells (hNPCs) (AID 1224857); conditions: hNPCs ZIKV-induced caspase-3/7, Caspase-Glo luminescence, 6 h; series mostly up to 45.7 µM; further: nearly all actives have a fitted effect of over 65% in size; further: potency means the concentration at half of the fitted maximal effect
Method in brief: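 Human iPSC-derived neural progenitor cells pretreated 1 hr with compounds, then infected with Zika virus (2 FFU/cell) for 6 hours at 37 C. Caspase-3/7 measured by Caspase-Glo luminescence; % inhibition calculated from induction scaled to uninfected (0%) and infected (100%) wells.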

[2] = qHTS assay to identify small molecule inhibitors of chordoma cells - UCH-1 (AID 1259355); conditions: UCH-1 chordoma viability, CellTiter-Glo, 48 h, combination, with auranofin plus four topoisomerase inhibitors; series mostly up to 46.1 µM; further: nearly all actives have a fitted effect of over 55% in size; further: potency means the concentration at half of the fitted maximal effect
Method in brief: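 Screening used approved and investigational drugs in 15-point titration against 800 seeded cells per well. A fixed combination of auranofin with camptothecin, doxorubicin, rubitecan and topotecan followed compound addition, and growth was scored by CellTiter-Glo after 48hr.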

[3] = qHTS assay to identify small molecule inhibitors of chordoma cells - UCH-2 (AID 1259356); conditions: UCH-2 chordoma viability, CellTiter-Glo ATP luminescence, 48 h; series mostly up to 46.1 µM
[4] = P-glycoprotein substrates identified in KB-8-5-11 adenocarcinoma cell line, qHTS therapeutic library screen (AID 1346987); conditions: KB-8-5-11 (P-gp overexpressing) viability, CellTiter-Glo, 72 h; series mostly up to 44.5 µM; further: nearly all actives have a fitted effect of over 65% in size
Method in brief: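 Compounds are pinned in dose-response onto KB-8-5-11 cells (500 cells/well, colchicine-free medium) and left 72 h at 37 degree C. CellTiter-Glo luminescence then yields AC50 values.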

[5] = qHTS assay for measurement of the activity of small molecule inhibitors on Zika virus induced Caspase-3 activity in human astrocytoma cells (AID 1224859); conditions: SNB-19 ZIKV-induced caspase-3/7, luminescence, 6 h; series mostly up to 45.7 µM
Method in brief: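 SNB-19 astrocytoma cells, 250/well, pretreated 1 h with compounds, then Zika virus at 2 FFU/cell for 6 h at 37 C; Caspase-Glo 3/7 luminescence after 30 min; percent inhibition normalised to uninfected and infected controls.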

In the case of `CCN(CC)CCOC(=O)C(Cc1cccc2ccccc12)CC1CCCO1` (stereo unspecified), the Potency [1] is reported as “inactive”, the Potency [2] is reported as “inactive” and the Potency [3] is reported as “inactive”.

With `FC(F)(F)C(F)(F)C(F)(F)C(F)(F)C(F)(F)C(F)(F)C(F)(F)C(F)(F)Br` the Potency [1] was “inactive”, the Potency [2] was “inactive” and the Potency [3] was “inactive”. The Potency [4] was “inactive”.

In the case of `Cc1ccc(-c2ncc(Cl)cc2-c2ccc(S(C)(=O)=O)cc2)cn1`, the Potency [1] is reported as “inactive”, the Potency [2] is reported as “inactive” and the Potency [3] is reported as “inactive”.

In the case of `CC(=C(CCOC(=O)C(C)C)SSC(CCOC(=O)C(C)C)=C(C)N(C=O)Cc1cnc(C)nc1N)N(C=O)Cc1cnc(C)nc1N`, the Potency [1] is reported as 11.2 µM (active), the Potency [2] is reported as “inactive” and the Potency [3] is reported as “inactive”. The Potency [4] was “inactive”.

With `CC(=O)OC[C@H]1O[C@@H](n2ncc(=O)[nH]c2=O)[C@H](OC(C)=O)[C@@H]1OC(C)=O` the Potency [1] was “inactive”, the Potency [2] was “inactive” and the Potency [3] was “inactive”.

In the case of `CCN[C@@H]1C[C@H](N)[C@@H](OC2OC(CN)=CCC2N)[C@H](O)[C@H]1O[C@H]1OC[C@](C)(O)[C@H](NC)[C@H]1O` (stereo partly specified), the activity change, negative = inhibition [1] is reported as 22% [at 0.568 µM], the Potency [2] is reported as “inactive” and the Potency [3] is reported as “inactive”. For the same compound, the Potency [4] was “inactive”.

With `NCCNc1cccc2ccccc12` the Potency [1] was “inactive”, the Potency [2] was “inactive” and the Potency [3] was “inactive”. The Potency [4] was “inactive”.

For `CC1(COc2ccc(CC3SC(=O)NC3=O)cc2)CCCCC1` (stereo unspecified), the Potency [1] was “inactive”, the Potency [2] was “inactive” and the Potency [3] was “inactive”. The Potency [4] was “inactive”.

For `Cc1ccc(O)c([C@H](CCN(C(C)C)C(C)C)c2ccccc2)c1`, the outcome [5] was “inactive”, the Potency [2] was “inactive” and the Potency [3] was “inactive”.

For `O=C(O)P(=O)(O)O`, the Potency [1] was “inactive”, the Potency [2] was “inactive” and the Potency [3] was “inactive”.

With `O[C@@H](c1cc(C(F)(F)F)nc2c(C(F)(F)F)cccc12)[C@H]1CCCCN1` the Potency [1] was “inactive”, the Potency [2] was 35.5 µM (active) and the Potency [3] was “inactive”.

With `COc1ccccc1N1CCN(CCCCNC(=O)c2ccc(-c3ccc(C(C)=O)cc3)cc2)CC1` the Potency [1] was “inactive”, the Potency [2] was “inactive” and the Potency [3] was “inactive”.
